# Data taken from ChEMBL document CHEMBL4513141, “CO-ADD screening of NIH (USA) - Clinical Collection” (2021).
# Potency and affinity values are given separately.
# How the values were obtained:
# [1] = tested on: Klebsiella pneumoniae; details: Concentration 20 uM; ASSAY_TEST Inhibition of Bacterial Growth; detection method Absorption (OD600); MEDIA CAMHB; plate type 384well; NBS; CORNING #3640; time 18 hr
# [2] = tested on: Candida albicans; details: 20 µM
# [3] = tested on: Cryptococcus neoformans; details: Concentration 20 uM; ASSAY_TEST Inhibition of Fungal Growth; detection method Resazurin; Absorption (OD600-OD570); plate type 384well; NBS; CORNING #3640
Compound,Inhibition [1] [%],Inhibition [2] [%],Inhibition [3] [%]
Nc1nc(O)c2ncn(CCC(CO)CO)c2n1 [PENCICLOVIR],17.55,0.56,-9.17
CN1CCN(C2=Nc3ccccc3Oc3ccc(Cl)cc32)CC1.O=C(O)CCC(=O)O [LOXAPINE SUCCINATE],7.32,2.62,-0.59
CCOC(=O)C1=C(C)NC(C)=C(C(=O)OC)C1c1cccc([N+](=O)[O-])c1 (stereo unspecified) [NITRENDIPINE],3.96,3.79,-6.79
CNCCCCOc1ccccc1Cc1ccccc1.Cl,18.69,1.66,-8.24
C[C@H](CS)C(=O)N1CCC[C@H]1C(=O)O [CAPTOPRIL],9.36,2.59,1.67
CN(C)CCCSc1ccccc1NC(=O)/C=C/c1ccccc1.Cl.O,18.81,2.74,-8.97
CC[C@H]1OC(=O)[C@H](C)C(=O)[C@H](C)[C@@H](O[C@@H]2O[C@H](C)C[C@H](N(C)C)[C@H]2O)[C@](C)(OC)C[C@@H](C)C(=O)[C@H](C)[C@@H]2N(CCCCn3cnc(-c4cccnc4)c3)C(=O)O[C@@]21C,3.48,0.39,-1.28
Cc1ccc(C)c(OCCCC(C)(C)C(=O)O)c1 [GEMFIBROZIL],7.25,8.15,-1.55
CC1(C)O[C@@H]2C[C@H]3[C@@H]4C[C@H](F)C5=CC(=O)C=C[C@]5(C)[C@@]4(F)[C@@H](O)C[C@]3(C)[C@]2(C(=O)CO)O1 [FLUOCINOLONE ACETONIDE],-0.92,5.45,6.47
COc1ccc2c(c1)c(CC(=O)O)c(C)n2C(=O)c1ccc(Cl)cc1.O,8.34,3.53,1.93
NS(=O)(=O)Cc1noc2ccccc12 [ZONISAMIDE],12.91,3.7,-5.53
CC(C)OC(=O)CCC/C=C\C[C@@H]1[C@@H](CC[C@@H](O)CCc2ccccc2)[C@H](O)C[C@@H]1O [LATANOPROST],18.51,0.35,-2.04
CCC(C)(C)/N=C(\NC#N)Nc1cccnc1,-0.95,3.82,-26.21
O.OC[C@H]1O[C@@H](n2cnc3c(NC4CCCC4)nc(Cl)nc32)[C@@H](O)C1O (stereo partly specified),3.81,1.81,-4.95
CC(=O)NCCCCCCNC(C)=O [HEXAMETHYLENEBISACETAMIDE],1.97,0.48,-6.53
Nc1ccc2cn[nH]c2c1,2.93,4.22,6.83
CN(C)CCOC(C)(c1ccccc1)c1ccccn1.O=C(O)CCC(=O)O (stereo unspecified) [DOXYLAMINE SUCCINATE],9.97,0.07,-8.18
CCCCNC(=O)NS(=O)(=O)c1ccc(C)cc1 [TOLBUTAMIDE],16.6,1.06,0.26
COc1ccc2cc(CCC(C)=O)ccc2c1 [NABUMETONE],8.45,5.24,-7.4
CN(C/C=C/C#CC(C)(C)C)Cc1cccc2ccccc12.Cl [TERBINAFINE HYDROCHLORIDE],11.69,32.9,35.41
CS(=O)(=O)OCCCCOS(C)(=O)=O [BUSULFAN],14.59,3.72,-1.79
Cc1cccc(Nc2ccncc2S(=O)(=O)NC(=O)NC(C)C)c1 [TORSEMIDE],8.97,2.49,0.39
CCCCC(=O)N(Cc1ccc(-c2ccccc2-c2nnn[nH]2)cc1)[C@H](C(=O)O)C(C)C,7.53,3.96,-1.97
CC(=O)O.CNC(=N)NCCC[C@H](N)C(=O)O [TILARGININE ACETATE],-3.72,2.96,-3.5
C=C(CC)C(=O)c1ccc(OCC(=O)O)c(Cl)c1Cl [ETHACRYNIC ACID],8.53,21.1,-8.91
C[C@]12CCC(=O)C=C1CC[C@@H]1[C@@H]2C(=O)C[C@@]2(C)[C@H]1CC[C@]2(O)C(=O)CO [CORTISONE],16.58,4.46,0.81

Compound,Inhibition [1] [%],Inhibition [2] [%],Inhibition [3] [%]
CCN(CC)CC1CCCCN1CC(=O)N1c2ccccc2C(=O)Nc2cccnc21 (stereo unspecified) [OTENZEPAD],12.92,3.03,3.45
CCC(CO)NCCNC(CC)CO (stereo unspecified),10.98,2.36,-1.69
CCN1CCCC1CNC(=O)c1cc(S(=O)(=O)CC)c(N)cc1OC (stereo unspecified) [AMISULPRIDE],4.49,1.45,-4
C[C@@H]1C[C@H]2[C@@H]3CCC4=CC(=O)C=C[C@]4(C)[C@@]3(F)[C@@H](O)C[C@]2(C)[C@H]1C(=O)CO [DESOXIMETASONE],9.74,2.64,2.06
Nc1nc(N)nc(-c2cc(Cl)ccc2Cl)n1.O=C(O)/C=C\C(=O)O [IRSOGLADINE MALEATE],5.85,2.42,-1.72
Cc1nc2n(c(=O)c1CCN1CCC(c3noc4cc(F)ccc34)CC1)CCCC2 [RISPERIDONE],4.8,0.09,-0.58
CC(C)Oc1ccc2c(=O)c(-c3ccccc3)coc2c1 [IPRIFLAVONE],12.22,3.92,2.68
COc1ccc(/C=C/C(=O)Nc2ccccc2C(=O)O)cc1OC,8.22,4.95,4.45
Cc1ncc([N+](=O)[O-])n1CC(C)O (stereo unspecified) [SECNIDAZOLE],8.29,1.89,0.36
N[C@@H](Cc1cc(I)c(Oc2cc(I)c(O)c(I)c2)c(I)c1)C(=O)O [LEVOTHYROXINE],0.79,21.1,-5.43
CC(=CCC1=C(C)C(=O)c2ccccc2C1=O)CCCC(C)CCCC(C)CCCC(C)C (stereo unspecified),6.75,3.2,1.23
CN(C)c1nc(N(C)C)nc(N(C)C)n1 [ALTRETAMINE],4.59,4.65,-7.07
CC(=O)O[C@@]12CO[C@@H]1C[C@H](O)[C@@]1(C)C(=O)[C@H](O)C3=C(C)[C@@H](OC(=O)[C@H](O)[C@@H](NC(=O)OC(C)(C)C)c4ccccc4)C[C@](O)([C@@H](OC(=O)c4ccccc4)[C@H]21)C3(C)C,11.64,1.38,-6.01
Cl.Cn1c(NCCN(CCO)CCCc2ccc([N+](=O)[O-])cc2)cc(=O)n(C)c1=O,3.03,4.73,-1.07
NS(=O)(=O)c1cc2c(cc1Cl)N=CNS2(=O)=O [CHLOROTHIAZIDE],4.1,4.39,-0.92
CS(=O)(=O)c1ccc(-c2cc(Br)sc2-c2ccc(F)cc2)cc1 [DUP-697],2.25,5.12,-8.07
CN(C)CCCN1c2ccccc2CCc2ccccc21.Cl [IMIPRAMINE HYDROCHLORIDE],11.14,0.7,0.01
CCC1=C[C@H]2CN(C1)Cc1c([nH]c3ccccc13)[C@@](C(=O)OC)(c1cc3c(cc1OC)N(C)[C@H]1[C@@](O)(C(=O)OC)[C@H](OC(C)=O)[C@]4(CC)C=CCN5CC[C@]31[C@@H]54)C2.O=C(O)C(O)C(O)C(=O)O.O=C(O)C(O)C(O)C(=O)O,8.46,4.55,-7.91
Nc1ccn([C@H]2CC[C@@H](CO)O2)c(=O)n1 [ZALCITABINE],8,0.46,-0.26
CO[C@H]1O[C@@H]2O[C@@]3(C)CC[C@H]4[C@H](C)CC[C@@H]([C@H]1C)[C@@]24OO3,9.17,19.1,6.04
CC(C)(C)NC(=O)[C@H]1CC[C@H]2[C@@H]3CC[C@H]4NC(=O)C=C[C@]4(C)[C@H]3CC[C@]12C [FINASTERIDE],-7.24,0.68,-1.89
O=C(O)c1cc(-c2ccc(F)cc2F)ccc1O [DIFLUNISAL],3.43,13.4,-3.56
CCCc1c(OCCCCc2nnn[nH]2)ccc(C(C)=O)c1O [TOMELUKAST],5.45,4.49,3.29
C[C@]12C=CC(=O)C=C1CC[C@@H]1[C@@H]2[C@@H](O)C[C@@]2(C)[C@H]1CC[C@]2(O)C(=O)CO [PREDNISOLONE],15.03,1.1,-7.92
Cc1nc(=O)c2cc(CN(C)c3ccc(C(=O)N[C@@H](CCC(=O)O)C(=O)O)s3)ccc2[nH]1 [RALTITREXED],9.17,2.26,-0.58
CNCCCC12CCC(c3ccccc31)c1ccccc12.Cl [MAPROTILINE HYDROCHLORIDE],10.44,3.58,-10.89
